The supplement of paper PMC10981050
Several values for one entry are separate records, joined by “and”; a condition that tells them apart may be missing. Identical values can stand only once. Counter-ions that a name gives are not always drawn.

Columns and labels:
Experiment in all cases: cell viability relative to vehicle control; higher = less cytotoxic
Details in all cases: 10 µM
K562 = test system: K562
In short: (§1)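 CRISPR-edited mutant clones and isogenic wild-type clones from four leukaemia lines were screened against Selleck bioactive, kinase and epigenetic probe libraries, with identity-inconsistent compounds excluded. Each compound was acoustically dispensed at a single 10 µM dose into 384-well plates holding 2000 cells in 50 µL medium per well. After 48 h the supernatant was removed and CellTiter-Glo luminescence was read. Viability was expressed as percent of the on-plate vehicle control and analysed in Genedata Screener.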

MARIMO = test system: MARIMO
In short: as §1

MOLM14 = test system: MOLM14
In short: as §1

OCI-AML2 = test system: OCI-AML2
In short: as §1

Row | SMILES | cell viability (K562; SRSF2 genotype: SRSF2 P95H/wt) | cell viability (K562; SRSF2 genotype: SRSF2 wt/wt) | cell viability (MARIMO; SRSF2 genotype: SRSF2 P95H/wt) | cell viability (MARIMO; SRSF2 genotype: SRSF2 wt/wt) | cell viability (MOLM14; SRSF2 genotype: SRSF2 P95H/wt) | cell viability (MOLM14; SRSF2 genotype: SRSF2 wt/wt) | cell viability (OCI-AML2; SRSF2 genotype: P95H/wt) | cell viability (OCI-AML2; SRSF2 genotype: wt/wt)
1 | CCC1=C(C)CN(C(=O)NCCc2ccc(S(=O)(=O)NC(=O)N[C@H]3CC[C@H](C)CC3)cc2)C1=O [Glimepiride] | 101% and 82.6% | 93.7% | 91.7% | 116% | 94.6% | 92.4% | 97.3% | 105%
2 | O=C(O)/C=C/c1ccc(Cn2ccnc2)cc1 [Ozagrel] | 102% and 100% | 94.6% | 101% | 106% | 102% | 100% | 98.1% | 99.6%
3 | Cc1ccc(S(=O)(=O)n2c(N)nc3ccccc32)cc1 | 95.4% and 101% | 97.9% | 102% | 104% | 102% | 104% | 98.3% | 97.2%
4 | CCN(CC)C(=S)SSC(=S)N(CC)CC [Disulfiram (Antabuse)] | 42.7% and 53.4% | 53.3% | 14% | 14.4% | 27.1% | 32.5% | 14% | 20.8%
5 | O=C(NCCCn1ccnc1)c1cc(-c2ccco2)on1 | 87.3% and 91.7% | 87.1% | 68.9% | 79.4% | 45.7% | 44.4% | 77.2% | 72.6%
6 | O=C1C(=C(O)C=Cc2ccc(O)cc2)C(O)=C([C@@H]2O[C@H](CO)[C@@H](O)[C@H](O)[C@H]2O)C(=O)C1(O)[C@@H]1O[C@H](CO)[C@@H](O)[C@H](O)[C@H]1O (some centres not stated) [Hydroxy safflor yellow A] | 90% and 88% | 84.7% | 90.1% | 97.3% | 85.4% | 87.7% | 89.7% | 104%
7 | Nc1nc(Nc2ccc(S(N)(=O)=O)cc2)nn1C(=O)c1c(F)cccc1F | 41.2% and 43.9% | 31.2% | 10.8% | 7.19% | 3.09% | 0.41% | 2.63% | 12%
8 | CC(=O)CCC=C(C)CCC=C(C)CCC=C(C)CCC=C(C)C [Teprenone] | 94.5% and 91.8% | 92.9% | 80.2% | 95.6% | 86.8% | 96.5% | 77.7% | 84.9%
9 | COc1ccc(-c2cc(=O)c3c(O)cc(OC4OC(CO)C(O)C(O)C4OC4OC(C)C(O)C(O)C4O)cc3o2)cc1O (configuration not stated) [Neodiosmin] | 93.3% and 85.3% | 90.1% | 94.6% | 97% | 97.6% | 100% | 89.8% | 94.4%
10 | COc1ccc(S(=O)(=O)N(C(C)=O)c2ccccc2/C=C/c2cc[n+]([O-])cc2)cc1 | 19.2% and 41.4% | 38.4% | 6.78% | 8.02% | 15.9% | 3.3% | 6.25% | 9.13%
11 | CCCCCCCCCCCCCCCC(=O)OCC(O)C1OC(=O)C(O)=C1O [L-Ascorbyl 6-palmitate] | 103% and 102% | 98.7% | 107% | 121% | 106% | 109% | 103% | 106%
12 | C/C=C(/C)C(=O)O[C@H]1c2cc(OC)c(OC)c(OC)c2-c2c(cc3c(c2OC)OCO3)C[C@H](C)[C@]1(C)O [Schisantherin B] | 98.1% and 96.8% | 93.7% | 93% | 94.1% | 82.8% | 92.6% | 97.1% | 97%
13 | N#Cc1ccc([C@H]2CCc3cncn32)c(F)c1 | 103% and 100% | 88.2% | 100% | 113% | 99.5% | 101% | 95.9% | 94.6%
14 | O=c1ncn2nc(Sc3ccc(F)cc3F)ccc2c1-c1c(Cl)cccc1Cl | 84.8% and 86.8% | 83.6% | 77.9% | 84% | 82.1% | 92.9% | 64.1% | 68.6%
15 | O=C1O[C@H]([C@@H](O)CO)C(O)=C1O [Vitamin C (Ascorbic acid)] | 89.8% and 88.3% | 85.8% | 100% | 92.8% | 90.8% | 95.1% | 91% | 93%
16 | COc1cc(C2Oc3ccc(C4Oc5cc(O)cc(O)c5C(=O)C4O)cc3OC2CO)ccc1O (configuration not stated) [Isosilybin] | 92.6% and 89.8% | 85.4% | 99% | 106% | 104% | 98.9% | 96.8% | 95.3%
17 | CN[C@@H](C)C(=O)N[C@H]1CN(C(=O)CC(C)C)CC[C@H]2CC[C@@H](C(=O)NC(c3ccccc3)c3ccccc3)N2C1=O | 69.6% and 74.7% | 72.8% | 64.5% | 46.6% | 0.57% | 0.76% | 60.2% | 39.2%

Row | SMILES | cell viability (K562; SRSF2 genotype: SRSF2 P95H/wt) | cell viability (K562; SRSF2 genotype: SRSF2 wt/wt) | cell viability (MARIMO; SRSF2 genotype: SRSF2 P95H/wt) | cell viability (MARIMO; SRSF2 genotype: SRSF2 wt/wt) | cell viability (MOLM14; SRSF2 genotype: SRSF2 P95H/wt) | cell viability (MOLM14; SRSF2 genotype: SRSF2 wt/wt) | cell viability (OCI-AML2; SRSF2 genotype: P95H/wt) | cell viability (OCI-AML2; SRSF2 genotype: wt/wt)
18 | CN(Cc1ccc(C(C)(C)C)cc1)Cc1cccc2ccccc12 [Butenafine HCl] | 97% and 102% | 91.6% | 84.1% | 105% | 93.4% | 98% | 85.5% | 101%
19 | COc1cc(CCC(C)=O)ccc1O [Vanillylacetone] | 104% and 93.6% | 91.8% | 100% | 108% | 101% | 101% | 97.8% | 108%
20 | O=[N+]([O-])c1ccc(Nc2ccccc2-c2ccccc2)c2nonc12 | 104% and 97.4% | 95.7% | 96.7% | 109% | 94.2% | 95.2% | 103% | 107%
21 | CCC1(c2ccccc2)C(=O)NCNC1=O [Primidone (Mysoline)] | 113% and 104% | 107% | 106% | 114% | 102% | 107% | 98% | 110%
22 | COC(=O)C[C@](O)(CCCC(C)(C)O)C(=O)O[C@@H]1C(OC)=C[C@]23CCCN2CCc2cc4c(cc2[C@H]13)OCO4 [Homoharringtonine] | 12.4% and 19.9% | 23% | 9.06% | 4.23% | 1.21% | 1.06% | 5.52% | 11.4%
23 | Cc1cnc(-c2ccccc2C(C)C)nc1NCc1ccc(-n2ccnn2)cc1 | 76.7% and 83.9% | 74.5% | 91.1% | 89.7% | 94% | 88.5% | 93.2% | 90.2%
24 | COc1ccc(-c2nc(-c3cc(C(F)(F)F)cc(C(F)(F)F)c3)n(Cc3ccc(C(N)=O)cc3)c2-c2ccc(OC)cc2)cc1 [Apoptozole] | 80.8% and 87.7% | 80.8% | 89.9% | 88.9% | 88.5% | 90.3% | 69.4% | 84.9%
25 | CCCCc1oc2ccccc2c1C(=O)c1cc(I)c(OCCN(CC)CC)c(I)c1 [Amiodarone HCl] | 70.3% and 74.5% | 69.9% | 52.3% | 58.6% | 54.8% | 62.7% | 42.8% | 48.5%
26 | Fc1ccc(CNc2ncnc3ccc(F)cc23)cc1 [Spautin-1] | 66.5% and 63.9% | 66.7% | 54.7% | 41.1% | 51.3% | 59.4% | 35.6% | 31.5%
27 | COc1ccc(Cn2c3ncnc4c(ncn4Cc4ccc(OC)cc4)c-3nc2=O)cc1 | 1.11% and 1.3% | 0.98% | 4.49% | 17.2% | 9.44% | 2.32% | 4.12% | 5.63%
28 | COc1cc(CCc2cc(NC(=O)c3ccc(N4CC(C)NC(C)C4)cc3)n[nH]2)cc(OC)c1 (configuration not stated) | 68.8% and 79.7% | 59.6% | 46% | 42.1% | 14.4% | 21.5% | 8.06% | 17.9%
29 | C[C@]12CCC(=O)C=C1CC[C@@H]1[C@@H]2[C@@H](O)C[C@@]2(C)[C@H]1CC[C@]2(O)C(=O)CO [Hydrocortisone (Cortisol)] | 99.7% and 98.6% | 110% | 105% | 99% | 107% | 100% | 109% | 118%
30 | COc1ccccc1OCCN [Carvedilol EP IMpurity E] | 112% and 110% | 113% | 98% | 102% | 103% | 107% | 119% | 117%
31 | C=C1C(=O)O[C@@H]2C[C@@]3(C)CCCC(=C)[C@@H]3C[C@H]12 [Isoalantolactone] | 27.5% and 44.2% | 40.2% | 23% | 25.4% | 12% | 16.1% | 1.8% | 6.98%
32 | O=C([O-])c1ccccc1O.[Na+] [Sodium salicylate] | 93.7% and 88.7% | 85.5% | 94.4% | 97% | 97% | 94.1% | 91.2% | 98%
33 | COc1ccc(-c2ccc3ncc4c(c3c2)n(-c2ccc(N3CCNCC3)c(C(F)(F)F)c2)c(=O)n4C)cn1 | 0.26% and 0.21% | 0.16% | 0.25% | 0.28% | 0.18% | 0.18% | 0.11% | 0.16%
34 | Oc1cc(O)cc(/C=C/c2ccc(O)c(O)c2)c1 [Piceatannol] | 86.5% and 89.3% | 97% | 92.8% | 88.8% | 71.8% | 79.7% | 90.4% | 87.9%
